# Assay results published in PubChem BioAssay (EPA / NIEHS).
# Calls of active or inactive are those of the source. How the source made its calls: active means hit-call score of the fitted dose curve at least 0.9, where 1 is the maximum; inactive means score below 0.9.
# Key:
# Settings in all cases: mRNA level, 48 h; actives raise or lower the signal
# CYP2C9 (gene 1559) = assay: LTEA_HepaRG_CYP2C9: Life Technologies and Expression Analysis (LTEA) Assay for CYP2C9 using HepaRG (AID 2283484)
# Procedure, shortened: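 Differentiated human HepaRG cells in serum-free induction medium were exposed 48 h to chemicals in 8-point half-log series from 100 uM (0.5% DMSO), in duplicate. CYP2C9 mRNA was measured by qRT-PCR, normalized to ACTB/GAPDH/POLR2A, with bidirectional fitting versus DMSO.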
# CYP2E1 (gene 1571) = assay: LTEA_HepaRG_CYP2E1: Life Technologies and Expression Analysis (LTEA) Assay for CYP2E1 using HepaRG (AID 2283485)
# Procedure, shortened: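 HepaRG cells, plated 48 h, then exposed 48 h in serum-free induction medium to eight half-log concentrations from 100 uM in 0.5% DMSO, duplicate. CYP2E1 mRNA by qRT-PCR, normalized to ACTB/GAPDH/POLR2A; bidirectional fit versus DMSO.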
# CYP4A11 (gene 1579) = assay: LTEA_HepaRG_CYP4A11: Life Technologies and Expression Analysis (LTEA) Assay for CYP4A11 using HepaRG (AID 2283486)
# Procedure, shortened: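 Readout is CYP4A11 transcript level by qRT-PCR, normalized to three housekeeping genes and fitted bidirectionally against 0.5% DMSO. Human HepaRG cells were treated 48 h, in duplicate, with an 8-point half-log series topping at 100 uM.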
# [1] = read-out: Cytochrome P450 3A4 (Homo sapiens) (UniProt P08684); assay: LTEA_HepaRG_CYP3A4: Life Technologies and Expression Analysis (LTEA) Assay for CYP3A4 using HepaRG (AID 2283487)
# Procedure, shortened: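 HepaRG, 48 h exposure, 8-pt CRC from 100 uM (half-log), 0.5% DMSO, duplicates; serum-free induction medium. Readout: CYP3A4 mRNA, qRT-PCR, ACTB/GAPDH/POLR2A normalization. Bidirectional fit vs DMSO.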
# [2] = read-out: DNA damage-inducible transcript 3 (DDIT3), DDIT3 (gene 1649); assay: LTEA_HepaRG_DDIT3: Life Technologies and Expression Analysis (LTEA) Assay for DNA damage-inducible transcript 3 (DDIT3) using HepaRG (AID 2283488)
# Procedure, shortened: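 HepaRG cells, 48 h after plating, exposed 48 h in serum-free induction medium to 8 half-log concentrations up to 100 uM in 0.5% DMSO, in duplicate. DDIT3 mRNA measured by TaqMan qRT-PCR, normalized to ACTB, GAPDH and POLR2A. Fitted bidirectionally against DMSO.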
# [3] = read-out: Pro-epidermal growth factor (Homo sapiens) (UniProt P01133); assay: LTEA_HepaRG_EGF: Life Technologies and Expression Analysis (LTEA) Assay for Epidermal growth factor (EGF) using HepaRG (AID 2283489)
# Procedure, shortened: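 EGF transcript measured by Fluidigm TaqMan qRT-PCR with three housekeeping genes for normalization, 48 h after dosing HepaRG cultures in duplicate (top 100 uM, half-log steps, 0.5% DMSO vehicle). Gain or loss relative to DMSO fitted.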
# [4] = read-out: Early growth response protein 1 (EGR1) transcription factor, EGR1 (gene 1958); assay: LTEA_HepaRG_EGR1: Life Technologies and Expression Analysis (LTEA) Assay for Early growth response protein 1 (EGR1) transcription factor using HepaRG (AID 2283490)
# Procedure, shortened: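 Differentiated HepaRG cells in serum-free induction medium exposed 48 hours, duplicate, to 8 half-log concentrations up to 100 uM in 0.5% DMSO. EGR1 mRNA measured by TaqMan qRT-PCR, normalized to ACTB, GAPDH, POLR2A; bidirectional fit versus DMSO.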
# [5] = read-out: Ezrin (EZR), EZR (gene 7430); assay: LTEA_HepaRG_EZR: Life Technologies and Expression Analysis (LTEA) Assay for Ezrin (EZR) using HepaRG (AID 2283491)
# Procedure, shortened: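 Read-out is EZR transcript level by qRT-PCR, normalized to three housekeeping genes and fitted bidirectionally against the DMSO control. Human HepaRG cells received test chemicals for 48 h at eight half-log concentrations up to 100 uM in 0.5% DMSO.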
# [6] = read-out: Cytochrome P450 3A7 (Homo sapiens) (UniProt P24462); assay: LTEA_HepaRG_CYP3A7: Life Technologies and Expression Analysis (LTEA) Assay for CYP3A7 using HepaRG (AID 2283492)
# Procedure, shortened: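 CYP3A7 transcript measured by qRT-PCR (ACTB, GAPDH, POLR2A normalization) after 48 h chemical exposure of HepaRG cells in duplicate. Eight half-log concentrations, maximum 100 uM, 0.5% DMSO vehicle; bidirectional curve fitting against DMSO baseline.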
# CYP3A5 (gene 1577) = assay: LTEA_HepaRG_CYP3A5: Life Technologies and Expression Analysis (LTEA) Assay for CYP3A5 using HepaRG (AID 2283493)
# Procedure, shortened: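 HepaRG cells, plated 48 h then in serum-free induction medium, dosed in duplicate for 48 h with eight half-log concentrations up to 100 uM in 0.5% DMSO. Gene mRNA by Fluidigm TaqMan qRT-PCR, normalized to ACTB, GAPDH, POLR2A.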
# [7] = read-out: Fatty Acid-Binding Protein 1 (FABP1), FABP1 (gene 2168); assay: LTEA_HepaRG_FABP1: Life Technologies and Expression Analysis (LTEA) Assay for Fatty Acid-Binding Protein 1 (FABP1) using HepaRG (AID 2283494)
# Procedure, shortened: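 Differentiated human HepaRG cells exposed 48 h in serum-free induction medium to eight half-log concentrations up to 100 uM (0.5% DMSO), duplicate. FABP1 mRNA by qRT-PCR, normalised to ACTB, GAPDH, POLR2A; bidirectional fitting against DMSO.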
# [8] = read-out: Cytochrome P450 4A22 (Homo sapiens) (UniProt Q5TCH4); assay: LTEA_HepaRG_CYP4A22: Life Technologies and Expression Analysis (LTEA) Assay for Cytochrome P450 4A22 (CYP4A22) using HepaRG (AID 2283495)
# Procedure, shortened: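 Gene expression measured by qRT-PCR against three housekeeping genes (ACTB, GAPDH, POLR2A), with gain or loss fitted relative to 0.5% DMSO vehicle. HepaRG cultures received 48 h chemical treatment, top concentration 100 uM, half-log steps, duplicate wells.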
# [9] = read-out: Cytochrome P450 7A1 (Homo sapiens) (UniProt P22680); assay: LTEA_HepaRG_CYP7A1: Life Technologies and Expression Analysis (LTEA) Assay for Cytochrome P450 7A1 (CYP7A1) using HepaRG (AID 2283496)
# Procedure, shortened: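 HepaRG cells plated 48 h, then switched to serum-free induction medium and exposed in duplicate for 48 h to 8-point half-log series from 100 uM in 0.5% DMSO. CYP7A1 mRNA by qRT-PCR (TaqMan), normalized to ACTB/GAPDH/POLR2A; bidirectional fit versus DMSO.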
# [10] = read-out: Glutathione S-Transferase (GSTA2), GSTA2 (gene 2939); assay: LTEA_HepaRG_GSTA2: Life Technologies and Expression Analysis (LTEA) Assay for Glutathione S-Transferase (GSTA2) using HepaRG (AID 2283497)
# Procedure, shortened: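 Differentiated human HepaRG cells were exposed in duplicate for 48 h in serum-free induction medium, 8 points from 100 uM top in half-log steps, 0.5% DMSO. GSTA2 mRNA was measured by TaqMan qRT-PCR, normalized to ACTB, GAPDH and POLR2A; bidirectional fit versus DMSO.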
# [11] = read-out: Glutamate-cysteine ligase catalytic (GCLC), GCLC (gene 2729); assay: LTEA_HepaRG_GCLC: Life Technologies and Expression Analysis (LTEA) Assay for Glutamate-cysteine ligase catalytic (GCLC) using HepaRG (AID 2283498)
# Procedure, shortened: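 Differentiated HepaRG cells exposed 48 h in serum-free induction medium, eight-point half-log series topping at 100 uM in 0.5% DMSO, duplicates. GCLC mRNA by qRT-PCR normalized to ACTB, GAPDH and POLR2A, fitted bidirectionally versus DMSO.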
# [12] = read-out: growth arrest and DNA damage 45 (GADD45G), GADD45G (gene 10912); assay: LTEA_HepaRG_GADD45G: Life Technologies and Expression Analysis (LTEA) Assay for growth arrest and DNA damage 45 (GADD45G) using HepaRG (AID 2283499)
# Procedure, shortened: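 GADD45G transcript level by qRT-PCR (housekeeping-normalized: ACTB, GAPDH, POLR2A) after 48 h chemical treatment of a single HepaRG lot in serum-free induction medium; eight-point half-log series up to 100 uM in 0.5% DMSO, duplicates, up- or down-regulation scored.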
# [13] = read-out: Glutamate-cysteine ligase regulatory (GCLM), GCLM (gene 2730); assay: LTEA_HepaRG_GCLM: Life Technologies and Expression Analysis (LTEA) Assay for Glutamate-cysteine ligase regulatory (GCLM) using HepaRG (AID 2283500)
# Procedure, shortened: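 Differentiated HepaRG cells exposed 48 h in serum-free induction medium to eight half-log concentrations up to 100 uM (0.5% DMSO). GCLM mRNA by TaqMan qRT-PCR, normalized to ACTB, GAPDH and POLR2A; bidirectional fit versus DMSO.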
# [14] = read-out: Glutathione S-transferase M3 (GSTM3), GSTM3 (gene 2947); assay: LTEA_HepaRG_GSTM3: Life Technologies and Expression Analysis (LTEA) Assay for Glutathione S-transferase M3 (GSTM3) using HepaRG (AID 2283501)
# Procedure, shortened: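 GSTM3 transcript levels came from Fluidigm TaqMan qRT-PCR normalized to three housekeeping genes, fitted in both directions against DMSO. HepaRG cultures received chemicals for 48 h in serum-free induction medium (0.5% DMSO), 8 half-log concentrations up to 100 uM, duplicate.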
# [15] = read-out: Heat shock 70 kDa protein 1 (HSPA1A), gene 3303; assay: LTEA_HepaRG_HSPA1A: Life Technologies and Expression Analysis (LTEA) Assay for Heat shock 70 kDa protein 1 (HSPA1A) using HepaRG (AID 2283502)
# Procedure, shortened: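 Human HepaRG cells in serum-free induction medium were exposed in duplicate for 48 h to 8 half-log concentrations, highest 100 uM, in 0.5% DMSO. HSPA1A mRNA read by TaqMan qRT-PCR, normalized to ACTB, GAPDH, POLR2A, fitted bidirectionally against DMSO.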
# [16] = read-out: Hypoxia-inducible factor 1-alpha (Homo sapiens) (UniProt Q16665); assay: LTEA_HepaRG_HIF1A: Life Technologies and Expression Analysis (LTEA) Assay for Hypoxia-inducible factor 1 (HIF1A) Trancription factor using HepaRG (AID 2283503)
# Procedure, shortened: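 Differentiated HepaRG cells in serum-free induction medium exposed 48 h, in duplicate, to 8-point half-log series from 100 uM in 0.5% DMSO. HIF1A mRNA measured by TaqMan qRT-PCR, normalized to ACTB/GAPDH/POLR2A, fitted bidirectionally versus DMSO.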
# Hypoxia-inducible factor 1-alpha (Homo sapiens), sequence (Q16665 whole entry, looked up): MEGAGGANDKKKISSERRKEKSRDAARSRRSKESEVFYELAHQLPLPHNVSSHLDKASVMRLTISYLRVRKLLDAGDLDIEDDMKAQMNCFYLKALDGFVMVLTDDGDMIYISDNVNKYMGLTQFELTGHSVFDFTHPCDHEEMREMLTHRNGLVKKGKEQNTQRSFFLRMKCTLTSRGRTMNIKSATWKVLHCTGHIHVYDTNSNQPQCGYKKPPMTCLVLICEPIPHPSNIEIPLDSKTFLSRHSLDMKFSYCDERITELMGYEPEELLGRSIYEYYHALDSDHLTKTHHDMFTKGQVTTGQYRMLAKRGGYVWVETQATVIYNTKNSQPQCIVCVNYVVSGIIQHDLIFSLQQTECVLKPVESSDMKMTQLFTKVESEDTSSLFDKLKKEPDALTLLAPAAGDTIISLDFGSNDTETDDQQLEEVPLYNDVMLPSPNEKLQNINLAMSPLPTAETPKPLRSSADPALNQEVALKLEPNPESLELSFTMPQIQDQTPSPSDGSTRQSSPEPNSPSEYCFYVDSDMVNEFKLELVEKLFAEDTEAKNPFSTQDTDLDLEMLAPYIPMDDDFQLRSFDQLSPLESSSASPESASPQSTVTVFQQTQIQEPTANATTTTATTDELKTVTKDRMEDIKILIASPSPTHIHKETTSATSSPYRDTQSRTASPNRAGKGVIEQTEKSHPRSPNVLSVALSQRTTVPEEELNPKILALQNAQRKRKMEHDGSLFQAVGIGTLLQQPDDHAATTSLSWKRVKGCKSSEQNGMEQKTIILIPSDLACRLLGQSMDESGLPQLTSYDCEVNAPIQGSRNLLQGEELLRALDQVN
# Cytochrome P450 3A4 (Homo sapiens), sequence (P08684 whole entry, looked up): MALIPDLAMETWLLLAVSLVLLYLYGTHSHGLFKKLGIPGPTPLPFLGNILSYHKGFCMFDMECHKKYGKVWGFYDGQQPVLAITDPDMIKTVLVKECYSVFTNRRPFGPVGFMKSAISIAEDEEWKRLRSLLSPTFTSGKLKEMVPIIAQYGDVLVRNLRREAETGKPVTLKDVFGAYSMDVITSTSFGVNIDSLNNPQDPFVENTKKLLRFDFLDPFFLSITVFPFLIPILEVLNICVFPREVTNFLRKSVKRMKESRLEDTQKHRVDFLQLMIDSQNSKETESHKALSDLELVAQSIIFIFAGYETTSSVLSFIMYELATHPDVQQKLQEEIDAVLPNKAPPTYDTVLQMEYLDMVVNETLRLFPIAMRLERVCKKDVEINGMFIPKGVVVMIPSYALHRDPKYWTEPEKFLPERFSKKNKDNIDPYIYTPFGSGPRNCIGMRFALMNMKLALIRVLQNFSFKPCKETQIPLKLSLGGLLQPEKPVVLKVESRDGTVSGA
# Cytochrome P450 3A7 (Homo sapiens), sequence (P24462 whole entry, looked up): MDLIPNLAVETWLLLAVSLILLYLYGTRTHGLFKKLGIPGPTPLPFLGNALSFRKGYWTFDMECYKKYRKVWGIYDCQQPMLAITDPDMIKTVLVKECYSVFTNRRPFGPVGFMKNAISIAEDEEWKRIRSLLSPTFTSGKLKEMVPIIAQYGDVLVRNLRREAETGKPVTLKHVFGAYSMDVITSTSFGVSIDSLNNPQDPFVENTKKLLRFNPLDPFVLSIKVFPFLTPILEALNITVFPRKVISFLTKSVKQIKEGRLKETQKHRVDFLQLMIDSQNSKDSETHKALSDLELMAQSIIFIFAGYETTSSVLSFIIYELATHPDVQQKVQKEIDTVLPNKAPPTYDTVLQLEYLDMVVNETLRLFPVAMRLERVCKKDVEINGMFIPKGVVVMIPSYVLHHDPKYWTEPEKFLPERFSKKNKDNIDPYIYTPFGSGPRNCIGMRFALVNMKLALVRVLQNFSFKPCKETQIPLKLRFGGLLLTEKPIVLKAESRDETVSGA
compound,measurement,setting,value
COc1cccc(-c2ccc(/C=C\CN3CCCCCC3)cc2Cl)c1,AC50,CYP2C9 (gene 1559),70.8 µM (active)
same,AC50,CYP2E1 (gene 1571),61.8 µM (active)
same,AC50,CYP4A11 (gene 1579),85.4 µM (active)
same,AC50,[1],76.3 µM (active)
same,AC50,[2],79.4 µM (active)
same,outcome,[3],inactive
same,AC50,[4],72.7 µM (active)
same,AC50,[5],45.2 µM (active)
same,AC50,[6],81.9 µM (active)
same,AC50,CYP3A5 (gene 1577),8.98 µM (active)
same,AC50,[7],84.1 µM (active)
same,AC50,[8],84.4 µM (active)
same,AC50,[9],69.2 µM (active)
same,AC50,[10],71 µM (active)
same,outcome,[11],inactive
same,AC50,[12],45.2 µM (active)
same,AC50,[13],68.7 µM (active)
same,AC50,[14],79.1 µM (active)
same,AC50,[15],67.9 µM (active)
same,AC50,[16],83 µM (active)
C1N2CN3CN1CN(C2)C3,outcome,CYP2C9 (gene 1559),inactive
same,outcome,CYP2E1 (gene 1571),inactive
same,outcome,CYP4A11 (gene 1579),inactive
same,outcome,[1],inactive
same,outcome,[2],inactive
same,outcome,[3],inactive
same,outcome,[4],inactive
same,outcome,[5],inactive
same,outcome,[6],inactive
same,outcome,CYP3A5 (gene 1577),inactive
same,outcome,[7],inactive
same,outcome,[8],inactive
same,outcome,[9],inactive
same,outcome,[10],inactive
same,outcome,[11],inactive
same,outcome,[12],inactive
same,outcome,[13],inactive
same,outcome,[14],inactive
same,outcome,[15],inactive
same,outcome,[16],inactive
CC(=O)OC[C@H]1O[C@@](COC(C)=O)(O[C@H]2O[C@H](COC(C)=O)[C@@H](OC(C)=O)[C@H](OC(C)=O)[C@H]2OC(C)=O)[C@@H](OC(C)=O)[C@@H]1OC(C)=O,outcome,CYP2C9 (gene 1559),inactive
same,outcome,CYP2E1 (gene 1571),inactive
same,outcome,CYP4A11 (gene 1579),inactive
same,outcome,[1],inactive
same,outcome,[2],inactive
same,outcome,[3],inactive
same,outcome,[4],inactive
same,outcome,[5],inactive
same,outcome,[6],inactive
same,outcome,CYP3A5 (gene 1577),inactive
same,outcome,[7],inactive
same,outcome,[8],inactive
same,outcome,[9],inactive
same,outcome,[10],inactive
same,outcome,[11],inactive
same,outcome,[12],inactive
same,outcome,[13],inactive
same,outcome,[14],inactive
same,outcome,[15],inactive
same,outcome,[16],inactive
